# Source: PubChem BioAssay (EPA / NIEHS)
# Results filed as inconclusive are left out. The source made the active and inactive calls. The calls were made as follows, unless noted: active = hit-call score of the fitted dose curve at least 0.9, where 1 is the maximum; inactive = score below 0.9.
# Key:
# [1] = target: Paired box protein Pax-6 (Homo sapiens) (UniProt P26367); test: ATG_Pax6_CIS: Attagene CIS-FACTORIAL HepG2 Assay for human Paired Box 6 (PAX6) (AID 2282956); details: HepG2 CIS-FACTORIAL PAX6 reporter transcription, RNA readout; actives raise or lower the signal
# Method in brief: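 Values derive from bidirectional curve fitting of reporter mRNA signal relative to DMSO. HepG2 cells bearing transfected cis-regulated MRTUs were exposed for 24 h; transcripts were read by RT-PCR and capillary electrophoresis.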
# [2] = ATG_PXRE_CIS: Attagene CIS-FACTORIAL HepG2 Assay for human Pregnane X Receptor Element (PXRE) (AID 2282957); details: HepG2 Attagene CIS-FACTORIAL PXRE reporter, mRNA; actives raise or lower the signal
# Method in brief: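 Using HepG2 transfected with multiple reporter transcription units, endogenous factor-driven transcription was scored as reporter mRNA after 24 h exposure.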
# [3] = ATG_RORE_CIS: Attagene CIS-FACTORIAL HepG2 Assay for human RAR-related Orphan Receptor Element (RORE) (AID 2282959); details: HepG2 Attagene cis-factorial RORE reporter, mRNA; actives raise or lower the signal
# Method in brief: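 Cells were HepG2 carrying transfected cis-regulated reporter constructs, dosed for 24 hours. Total RNA was reverse-transcribed and reporter cDNA amplified, fluorescently labeled and sized by capillary electrophoresis. Activity was fitted bidirectionally relative to DMSO.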
# [4] = ATG_Sox_CIS: Attagene CIS-FACTORIAL HepG2 Assay for human SRY-box transcription factor (SOX) (AID 2282960); details: HepG2 Attagene cis-factorial SOX reporter, mRNA; actives raise or lower the signal
# Method in brief: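 Transient MRTU transfection of HepG2; 24 h compound incubation; TriZol RNA, oligo(dT) RT, PCR, 6-FAM primer extension, HpaI cut, CE. Bidirectional fit, DMSO = baseline.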
# [5] = target: Transcription factor Sp1 (Homo sapiens) (UniProt P08047); test: ATG_Sp1_CIS: Attagene CIS-FACTORIAL HepG2 Assay for human Specificity Protein 1 (Sp1) (AID 2282961); details: HepG2 Sp1 cis-reporter transcription, actives raise or lower the signal
# Method in brief: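 Endogenous Sp1 activity was gauged in human liver HepG2 cells bearing transfected reporter units under a cis-regulating promoter. After 24 h dosing, reporter mRNA was quantified by RT-PCR with capillary electrophoresis, and activity fitted bidirectionally versus DMSO.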
# [6] = ATG_SREBP_CIS: Attagene CIS-FACTORIAL HepG2 Assay for human Sterol Regulatory Element Binding (SREBP) (AID 2282962); details: HepG2 Attagene cis-factorial SREBP reporter, mRNA; actives raise or lower the signal
# Method in brief: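 Values derive from bidirectional curve fitting with DMSO as baseline. The underlying measurement is reporter mRNA from cis-element-regulated units in transiently transfected HepG2, quantified by RT-PCR and capillary electrophoresis after 24 h exposure.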
# [7] = target: Signal transducer and activator of transcription 3 (Homo sapiens) (UniProt P40763); test: ATG_STAT3_CIS: Attagene CIS-FACTORIAL HepG2 Assay for human Signal Transducer and Activator of Transcription 3 (STAT3) (AID 2282963); details: HepG2, Attagene cis-factorial STAT3 reporter transcription; actives raise or lower the signal
# Method in brief: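 Readout is reporter transcript quantified by RT-PCR and capillary electrophoresis, with 6-FAM primer extension and HpaI digestion. Total RNA is taken 24 h after dosing transiently transfected HepG2 carrying cis-regulated reporter units. Bidirectional fit against DMSO.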
# [8] = ATG_TA_CIS: Attagene CIS-FACTORIAL HepG2 Assay for human TA Basal Promoter (AID 2282964); details: HepG2 Attagene CIS-factorial TA basal promoter reporter; actives raise or lower the signal
# Method in brief: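 HepG2 cells transiently transfected with multiplexed cis-promoter reporter units, dosed 24 h. Reporter mRNA measured by RT-PCR, 6-FAM labelling, HpaI digestion and capillary electrophoresis; bidirectional fit versus DMSO baseline, serving as background control.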
# [9] = ATG_TCF_b_cat_CIS: Attagene CIS-FACTORIAL HepG2 Assay for human T-Cell-Factor with beta-catenin (TCF/b-cat) (AID 2282965); details: HepG2 TCF/beta-catenin cis-reporter transcription, actives raise or lower the signal
# Method in brief: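 Measured: reporter mRNA in HepG2 transiently transfected with cis-promoter reporter units, 24 h after chemical addition. Fitting was bidirectional, DMSO as negative control.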
# [10] = ATG_TAL_CIS: Attagene CIS-FACTORIAL HepG2 Assay for human TAL Basal Promoter (AID 2282966); details: HepG2 Attagene cis-factorial TAL promoter reporter; actives raise or lower the signal;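 also: background control endpoint measuring basal TAL promoter reporter mRNA not a specific factor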
# Method in brief: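 After 24 hours of chemical exposure, transfected HepG2 cells yielded RNA that was converted to 6-FAM-labelled, HpaI-digested reporter fragments for capillary electrophoresis. Values derive from bidirectional fitting against DMSO controls.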
# [11] = ATG_TGFb_CIS: Attagene CIS-FACTORIAL HepG2 Assay for human Transforming Growth Factor (TGF) (AID 2282967); details: HepG2 Attagene CIS TGFb reporter, mRNA transcription; actives raise or lower the signal
# Method in brief: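 HepG2 cells transiently transfected with cis-promoter-driven multiplexed reporter units; 24 h compound exposure. Reporter mRNA measured by RT-PCR, 6-FAM labeling, HpaI digestion and capillary electrophoresis; bidirectional fit versus DMSO baseline.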
# [12] = target: Estrogen receptor (Homo sapiens) (UniProt P03372); test: ATG_ERa_TRANS: Attagene TRANS-FACTORIAL HepG2 Assay for human Estrogen Receptor alpha (ERa) (AID 2282970; active = hit-call score of the fitted dose curve at least 0.9, where 1 is the maximum); details: HepG2 Attagene TRANS ERa GAL4 reporter, mRNA
# Method in brief: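 Liver-derived HepG2 cells expressing chimeric nuclear receptor-Gal4 proteins from transient transfection were exposed for 24 hours. Gain of reporter mRNA signal versus DMSO, read by capillary electrophoresis of FAM-labelled PCR products, was recorded.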
# [13] = target: X-box-binding protein 1 (Homo sapiens) (UniProt P17861); test: ATG_Xbp1_CIS: Attagene CIS-FACTORIAL HepG2 Assay for human X-box Binding Protein 1 (XBP1) (AID 2282972); details: HepG2 XBP1 cis-element reporter, Attagene multiplex; actives raise or lower the signal
# Method in brief: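 Human hepatoma HepG2, cis-element reporter system, 24 h treatment; mRNA quantified by RT-PCR/CE fluorescence; fit relative to DMSO.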
# Chain of X-box-binding protein 1 (Homo sapiens) (P17861 whole entry, looked up): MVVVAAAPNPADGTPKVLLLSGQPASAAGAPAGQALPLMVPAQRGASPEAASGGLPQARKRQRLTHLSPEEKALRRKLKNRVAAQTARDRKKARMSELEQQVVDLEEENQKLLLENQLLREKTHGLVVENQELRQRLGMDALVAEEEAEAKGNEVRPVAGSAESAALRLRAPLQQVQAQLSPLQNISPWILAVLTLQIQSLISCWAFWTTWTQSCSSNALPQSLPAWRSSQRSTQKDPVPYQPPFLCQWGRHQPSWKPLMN
# Chain of Paired box protein Pax-6 (Homo sapiens) (P26367 whole entry, looked up): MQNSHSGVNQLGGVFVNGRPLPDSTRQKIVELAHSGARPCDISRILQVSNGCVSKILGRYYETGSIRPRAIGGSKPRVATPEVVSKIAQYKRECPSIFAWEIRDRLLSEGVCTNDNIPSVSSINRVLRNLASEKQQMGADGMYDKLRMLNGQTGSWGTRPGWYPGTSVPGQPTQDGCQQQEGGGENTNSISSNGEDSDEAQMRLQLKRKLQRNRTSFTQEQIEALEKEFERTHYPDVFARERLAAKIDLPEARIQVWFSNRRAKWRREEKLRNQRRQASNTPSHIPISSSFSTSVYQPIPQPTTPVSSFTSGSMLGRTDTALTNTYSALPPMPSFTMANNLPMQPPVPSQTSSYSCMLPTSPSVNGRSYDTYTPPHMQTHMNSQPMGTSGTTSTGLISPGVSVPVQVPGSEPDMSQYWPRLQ
# Chain of Estrogen receptor (Homo sapiens) (P03372 whole entry, looked up, the tested form may be a part): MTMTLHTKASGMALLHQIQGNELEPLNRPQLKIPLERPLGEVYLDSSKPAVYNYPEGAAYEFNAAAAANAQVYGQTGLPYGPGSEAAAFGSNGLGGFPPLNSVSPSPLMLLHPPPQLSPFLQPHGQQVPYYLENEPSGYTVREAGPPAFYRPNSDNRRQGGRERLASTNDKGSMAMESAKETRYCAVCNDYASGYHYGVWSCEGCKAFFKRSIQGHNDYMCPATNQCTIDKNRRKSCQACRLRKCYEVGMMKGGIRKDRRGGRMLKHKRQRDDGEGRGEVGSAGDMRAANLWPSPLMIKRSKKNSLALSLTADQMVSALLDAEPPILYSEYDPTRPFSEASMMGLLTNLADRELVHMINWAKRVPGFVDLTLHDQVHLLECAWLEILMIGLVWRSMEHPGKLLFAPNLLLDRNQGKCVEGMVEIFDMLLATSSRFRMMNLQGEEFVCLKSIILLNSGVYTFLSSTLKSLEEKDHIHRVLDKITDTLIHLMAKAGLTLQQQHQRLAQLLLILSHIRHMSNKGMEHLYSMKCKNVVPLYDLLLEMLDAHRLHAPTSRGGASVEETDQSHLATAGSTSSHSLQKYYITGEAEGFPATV
# Chain of Signal transducer and activator of transcription 3 (Homo sapiens) (P40763 whole entry, looked up): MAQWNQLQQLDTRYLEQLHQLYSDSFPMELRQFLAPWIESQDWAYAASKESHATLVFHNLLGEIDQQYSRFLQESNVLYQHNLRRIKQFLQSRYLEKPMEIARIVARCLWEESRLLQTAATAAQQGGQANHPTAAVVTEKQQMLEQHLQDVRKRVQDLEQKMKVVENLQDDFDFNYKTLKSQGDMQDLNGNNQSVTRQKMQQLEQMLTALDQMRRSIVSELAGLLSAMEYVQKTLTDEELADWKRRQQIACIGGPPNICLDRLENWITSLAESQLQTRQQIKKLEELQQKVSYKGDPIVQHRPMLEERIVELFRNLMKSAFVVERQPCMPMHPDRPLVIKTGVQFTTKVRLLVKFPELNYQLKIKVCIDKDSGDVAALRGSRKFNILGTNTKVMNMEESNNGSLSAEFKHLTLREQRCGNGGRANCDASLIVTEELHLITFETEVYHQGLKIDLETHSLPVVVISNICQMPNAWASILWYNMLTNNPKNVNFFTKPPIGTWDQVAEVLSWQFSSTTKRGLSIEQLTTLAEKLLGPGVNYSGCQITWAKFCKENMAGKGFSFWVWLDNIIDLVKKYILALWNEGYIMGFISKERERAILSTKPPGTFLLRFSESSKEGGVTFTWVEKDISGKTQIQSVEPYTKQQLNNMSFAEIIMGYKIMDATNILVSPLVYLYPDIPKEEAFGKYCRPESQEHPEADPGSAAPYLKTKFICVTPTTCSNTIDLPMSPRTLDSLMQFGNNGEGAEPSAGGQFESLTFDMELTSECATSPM
# Chain of Transcription factor Sp1 (Homo sapiens) (P08047 whole entry, looked up): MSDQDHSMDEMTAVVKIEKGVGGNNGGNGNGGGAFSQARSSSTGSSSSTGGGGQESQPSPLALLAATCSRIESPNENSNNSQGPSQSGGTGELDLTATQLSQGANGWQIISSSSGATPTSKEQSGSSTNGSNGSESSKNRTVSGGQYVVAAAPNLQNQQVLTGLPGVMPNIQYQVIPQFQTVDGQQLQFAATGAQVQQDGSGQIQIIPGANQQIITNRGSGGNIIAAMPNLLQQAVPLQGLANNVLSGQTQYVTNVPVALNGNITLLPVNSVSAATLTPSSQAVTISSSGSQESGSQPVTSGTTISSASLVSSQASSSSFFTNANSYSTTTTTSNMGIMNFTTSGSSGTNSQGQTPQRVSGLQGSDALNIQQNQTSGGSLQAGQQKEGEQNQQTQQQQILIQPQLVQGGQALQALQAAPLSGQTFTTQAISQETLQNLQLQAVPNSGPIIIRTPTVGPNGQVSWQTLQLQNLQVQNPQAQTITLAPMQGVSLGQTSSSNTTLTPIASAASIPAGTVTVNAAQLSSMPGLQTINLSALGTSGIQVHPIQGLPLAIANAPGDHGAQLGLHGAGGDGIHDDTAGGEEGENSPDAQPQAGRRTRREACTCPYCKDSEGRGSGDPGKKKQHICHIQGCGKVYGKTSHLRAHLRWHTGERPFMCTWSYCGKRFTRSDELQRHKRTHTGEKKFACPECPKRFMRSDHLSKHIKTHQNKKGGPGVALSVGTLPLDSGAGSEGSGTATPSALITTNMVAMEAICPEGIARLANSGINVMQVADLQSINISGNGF
compound,measurement,setting,value
CCCCC/C=C\C=C\C(=O)OCC,AC50,[1],62.9 µM (active)
same,AC50,[2],1.51 µM (active)
same,outcome,[3],inactive
same,AC50,[4],28.4 µM (active)
same,AC50,[5],28.7 µM (active)
same,outcome,[6],inactive
same,outcome,[7],inactive
same,outcome,[8],inactive
same,outcome,[9],inactive
same,outcome,[10],inactive
same,AC50,[11],74.2 µM (active)
same,outcome,[12],inactive
same,AC50,[13],61.1 µM (active)
